From PubChem BioAssay
The list is not random: actives were taken first. Their share in the collection is about 3.8%.
S2 tox: viability counter-screen for ATXN expression inhibitors; S2 cells (HEK-293 line with an ATXN2-luciferase reporter) viability, CellTiter-Fluor protease fluorescence, 24 h; Potency, µM (titrated, usually from 56.7 µM), most hits filed as cytotoxic; 0.49% of 400,000 active; note: nearly all actives have a fitted effect of over 40% in size
Nrf2 inh: Nrf2 pathway inhibition. A549 ARE-Fluc reporter, luciferase luminescence, 18-24 h. Potency, µM (doses to about 46 µM), for inactives: top-dose activity change, negative = inhibition, actives largely listed as inhibitors. 2.1% of 360,000 active. AID 504444; note: % is set by controls: 0 for no effect and ±100 for the full control effect; nearly all actives have a fitted effect of over 60% in size
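Concentration-response testing used A549 ARE_Fluc cells at 5000 cells/well. Following an 18-24 h compound incubation, viability was read by fluorescence (Ex 405/Em 525) and luciferase output by luminescence.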
A549 tox-1: A549 cytotoxicity, counter-screen for Nrf2 inhibitors; A549 ARE-Fluc cells, CellTiter-Fluor viability, 18-24 h; Potency, µM (highest dose often 46 µM), inactives show top-dose activity change, negative = cytotoxicity, hits mostly inhibitors; 0.16% of 390,000 active; AID 504648; note: % is set by controls: 0 for no effect and ±100 for the full control effect
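A549 ARE-Fluc cells in 5% FBS OPTI-MEM, 5000 cells/well, rested 2 h then exposed to compounds in concentration-response for 18-24 h at 37 °C. Viability by CellTiter-Fluor fluorescence (Ex 405/Em 525) after 30 min; luciferase luminescence (BugLite, 15 min, RT) read afterwards.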
ATXN2 expr inh: reduces ATXN2 reporter expression in HEK-293 cells | HEK-293 ATXN2-luciferase reporter, luminescence, 24 h | Potency, µM (titrated, usually from 57 µM), for inactives: top-dose activity change, negative = inhibition, most hits filed as inhibitors | 0.72% of 360,000 active | AID 1745845; note: % is set by controls: 0 for no effect and ±100 for the full control effect; nearly all actives have a fitted effect of over 55% in size
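ATXN2-luciferase reporter cells (luciferase flanked by upstream and downstream ATXN2 gene portions) were treated 24 h at 37 °C with compounds at up to 57 uM. SteadyGlo luminescence gave expression; GF-AFC fluorescence gave viability.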
TGFb inhibitor: blocks TGF-b signaling. Potency, µM (top dose mostly 46.1 µM), for the others: at the top dose activity, negative = inhibition, hits mostly inhibitors. 1.2% of 410,000 active. HepG2 CAGA-GFP TGF-b/SMAD3 reporter, GFP fluorescence, 18 h; TGF-beta stimulated, 500 pg/mL final. AID 588855; note: % is set by controls: 0 for no effect and ±100 for the full control effect; nearly all actives have a fitted effect of over 65% in size
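Inhibition was scored as loss of TGF-beta-induced (500 pg/mL final, 18 hours, 37 degrees C) GFP in HEPG2 cells carrying a CAGA-GFP reporter, in DMEM with 1% FBS. Well GFP was summed per cell; Activity was normalised to unstimulated and stimulated DMSO wells, then concentration-response fitting.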
HepG2 tox: kills HepG2 cells in TGF-b inhibitor counter-screen | HepG2 CAGA-GFP viability, ATP luminescence, 18 h | 0.76% of 410,000 active | Potency, µM (highest dose often 46.1 µM), for inactives: top-dose activity change, negative = cytotoxicity, actives largely listed as cytotoxic
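HepG2 CAGA-GFP cells (1000/well, DMEM with 1% FBS) received compound, then TGF-beta at 500 pg/mL final, and were incubated 18 hours at 37 degrees C. Viability was read by CellTiter-Glo luminescence. Media-only wells were set as complete cell-killing and DMSO as no toxicity.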
FLuc enzyme inh: blocks purified firefly luciferase in Nrf2 counterscreen; shares compounds with Nrf2 inh; purified firefly luciferase, luminescence inhibition; Potency, µM (series often up to 57.5 µM), for the others: at the highest dose activity change, negative = inhibition, hits mostly inhibitors; 4% of 1,400 active; AID 720522; note: % is set by controls: 0 for no effect and ±100 for the full control effect; nearly all actives have a fitted effect of over 65% in size
Target sequence (P08659 whole entry, looked up): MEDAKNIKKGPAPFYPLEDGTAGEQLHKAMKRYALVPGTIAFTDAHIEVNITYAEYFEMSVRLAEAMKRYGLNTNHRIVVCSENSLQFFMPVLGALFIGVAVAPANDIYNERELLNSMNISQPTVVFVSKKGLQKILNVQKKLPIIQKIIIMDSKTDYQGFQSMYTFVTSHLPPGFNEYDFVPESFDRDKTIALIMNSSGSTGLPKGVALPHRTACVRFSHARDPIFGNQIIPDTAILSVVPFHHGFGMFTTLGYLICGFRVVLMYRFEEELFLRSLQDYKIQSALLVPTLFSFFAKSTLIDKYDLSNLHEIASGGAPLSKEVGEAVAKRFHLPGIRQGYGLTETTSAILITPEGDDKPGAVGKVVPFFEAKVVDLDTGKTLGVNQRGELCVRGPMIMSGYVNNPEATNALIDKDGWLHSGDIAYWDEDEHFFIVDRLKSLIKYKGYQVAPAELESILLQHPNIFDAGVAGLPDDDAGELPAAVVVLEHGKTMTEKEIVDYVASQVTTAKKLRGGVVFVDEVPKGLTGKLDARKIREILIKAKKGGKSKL
A549 tox-2: counter-screen for Nrf2 inhibitors: cytotoxicity in A549 ARE cells | A549 ARE-Fluc cells, cytotoxicity counterscreen | shares compounds with Nrf2 inh | Potency, µM (highest dose often 46.1 µM), without a hit: top-dose activity change, negative = cytotoxicity, actives largely listed as inhibitors | 2% of 1,400 active | AID 720523;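 note: cells exposed to compounds for 18 to 24 hours; % is set by controls: 0 for no effect and ±100 for the full control effect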
Nrf2 ARE inh: reduces Nrf2 ARE reporter signal in A549 cells | shares compounds with Nrf2 inh | A549 ARE-firefly luciferase reporter, luminescence | Potency, µM (highest dose often 46.1 µM), for inactives: at the top dose activity change, negative = inhibition, usual class: inhibitors | 74% of 1,400 active | AID 720524; note: % is set by controls: 0 for no effect and ±100 for the full control effect; nearly all actives have a fitted effect of over 65% in size
Starred values were filed as active, the others as inactive; i = inactive; ? = inconclusive; . = not tested or not shown; ! = not confirmed by another sample; [ ] = another dose, or the depositor's remark. Calls come from the whole dose curve; as a rule, active = well fitted curve in the direction sought with a large enough effect; inconclusive = small, poorly fitted or top-dose-only effect, or another doubt; inactive = no such curve, though single readings can be large; an effect the other way counts as inactive or inconclusive. Potency is the fitted concentration of half-maximal effect.

SMILES	S2 tox	Nrf2 inh	A549 tox-1	ATXN2 expr inh	TGFb inhibitor	HepG2 tox	FLuc enzyme inh	A549 tox-2	Nrf2 ARE inh
CC(C)(CNC(=O)c1ccc(S(=O)(=O)Nc2ccccc2F)cc1)N1CCOCC1	i	?	2%	10%	1%	9%	.	.	.
Cc1cccc(N2CCN(c3ncnc4onc(C)c34)CC2)c1C	i	14%	7%	-4%	25%	-12%	.	.	.
COc1ccc(NS(=O)(=O)c2ccc(N3CCOCC3)c(N)c2)cc1	i	3.3µM*	-17%	?	-5%	-20%	-2%	0%	4.1µM*
Cc1ccc(S(=O)(=O)Nc2ccc(Cl)cc2C(=O)c2ccccc2)cc1	i	5.8µM*	-24%	-6%	?	-17%	2%	10%	-2%
CN(CC(=O)Nc1cccc(F)c1)C(=O)c1cccc(S(=O)(=O)N2CCN(Cc3ccccc3)CC2)c1	i	.	.	.	?	-22%	.	.	.
Nc1ccccc1N=c1ssnc1Cl	i	15%	0%	-2%[11.3 µM]	15%	-9%	.	.	.
Cc1ccc(S(=O)(=O)N2CCC(C(=O)Nc3ccc(C)c(Cl)c3)CC2)cc1	.	?	-14%	.	?	-18%	-2%	-16%	7.3µM*
Cc1ccnc(NC(=O)c2ccc(Cl)c(S(=O)(=O)N3CCCCC3)c2)c1	i	?	-15%	-14%	-11%	-20%	.	.	.
C=CCn1cc(/C=C/c2cc[n+](C)cc2)c2ccccc21	.	2.3µM*	?	.	152%	-62%	1%	-29%	1.8µM*
COc1ccccc1NS(=O)(=O)c1cc([N+](=O)[O-])ccc1N/N=C/c1c(C)[nH]c2ccccc12	?	?	?	-25%	-17%	-40%	.	.	.
O=S(=O)(c1cccs1)N1CCN(c2ccc(O)cc2)CC1	?	?	-8%	?	0%	-2%	-21%	?	1.8µM*
COc1ccc(C(=O)N/N=C(\C)c2ccccn2)cc1OC	?	5.2µM*	?	?	?	-48%	-16%	-47%	.
Cc1cc[n+](Cc2ccc([N+](=O)[O-])cc2)cc1	i	?	-9%	3%	30%	13%	.	.	.
CC(C)n1cc(/C=C/c2cc[n+](C)cc2)c2ccccc21	i	2.3µM*	?	?	158%	-13%	2%	?	6.5µM*
CCOc1ccc(S(=O)(=O)NCc2cccn2Cc2cccc(C)c2)cc1	i	.	-4%	-8%	?	-41%	.	.	.
O=S(=O)(c1ccccc1)N1CCC(O)(CSc2ccc(F)cc2)CC1	?	4.1µM*	?	?	0%	-17%	0%	-7%	6.5µM*
COc1cccc2c1C(=O)c1c(O)c3c(c(O)c1C2=O)CC(O)(C(=O)CO)CC3OC1CC(N(C)C)C(O)C(C)O1 (stereo not given)	.	0.46µM*	?	?	0.79µM*	2%	?	?	0.26µM*
NC(=O)CC(NC(=O)c1ccc(Br)cc1)c1ccc(N2CCN(c3ccccc3)CC2)c([N+](=O)[O-])c1 (stereo not given)	i	-26%	-7%	-14%	?	-17%	.	.	.
Cc1ccccc1NC(=O)c1cccc2nc3ccccc3nc12	i	5.2µM*	-27%	-20%	2%	-25%	-11%	?	10µM*
N#Cc1nc(-c2ccco2)oc1N1CCN(c2cccc(Cl)c2)CC1	i	1.8µM*	0%	-20%	-9%	11%	-23%	?	10µM*
CC(=O)C1=C(C)NC(SCC(=O)c2ccc(Cl)c(Cl)c2)=C(C#N)C1c1ccco1 (stereo not given)	i	?	-29%	-17%	27%	1%	.	.	.
CC(=O)c1ccc(NC(=O)CSc2nnc(Cn3c(=O)sc4ccccc43)n2C)cc1	i	5%	-2%	7%	0%	-33%	.	.	.
C#CCOCCOCCOCCNc1nc(N2CCOCC2)nc(N2CCN(C(=O)CCCCCCCCCCNC(=O)[C@@H](CCSC)n3cc(CCO)nn3)CC2)n1	i	?	-2%	-6%	-18%	-12%	.	.	.
CCCC12CN3CC(C)(CN(C1)C3c1cn(CC)c3ccccc13)C2=O (stereo not given)	i	0%	-1%	5%	-11%	-3%	.	.	.
COc1cc(=O)n2c(c1C(=O)NC(C)c1ccco1)CCN(Cc1ccnc3ccccc13)CC2 (stereo not given)	i	.	.	.	.	.	.	.	.
SMILES	S2 tox	Nrf2 inh	A549 tox-1	ATXN2 expr inh	TGFb inhibitor	HepG2 tox	FLuc enzyme inh	A549 tox-2	Nrf2 ARE inh
COc1ccc(OC)c(S(=O)(=O)CC(O)COc2ccccc2Cl)c1 (stereo not given)	i	10%	-4%	2%	0%	-4%	.	.	.
CC(C)CCNC(=O)C(c1ccncc1)N(Cc1cccs1)C(=O)Cn1nnc(-c2ccc(F)cc2)n1 (stereo not given)	i	2.6µM*	?	?	-21%	-8%	-3%	?	1.5µM*
Cc1ccc(C)c(NC(=S)NC(NC(=O)/C=C/c2ccccc2)C(Cl)(Cl)Cl)c1 (stereo not given)	?	8.2µM*	-27%	?	?	-28%	-21%	?	0.37µM*
COc1ccc(NC(=O)c2cc(S(=O)(=O)N3CCCC3)cn2C)cc1Cl	?	3.7µM*	-7%	-17%	10%	-1%	-16%	1%	16%
COc1ccc(OC)c(NC(=O)CSc2n[nH]c(-c3ccccc3Cl)n2)c1	.	.	-1%	.	-22%	-2%	.	.	.
NC(=O)c1ccccc1OCC(=O)N1CCC(Cc2ccccc2)CC1	i	5.2µM*	-18%	?	?	-28%	-14%	-1%	8.2µM*
O=C1C=C(/C=C/c2ccccc2)C[C@@H](c2ccc(F)cc2)C1	i	4%	0%	2%	?	-14%	.	.	.
COc1cccc(C(NC(C)=O)c2nc(-c3cccc(F)c3)cs2)c1 (stereo not given)	i	.	.	-3%	11%	-1%	.	.	.
Cc1cccc(/C=C/c2cccs2)n1	.	.	.	.	?	-25%	-1%	-26%	2.6µM*
Cc1ccc(C(C(=O)NC2CCCCC2)N(Cc2ccccc2)C(=O)Cc2c[nH]c3ccccc23)o1 (stereo not given)	?	?	?	?	?	-9%	.	.	.
